Experimental data from PubChem BioAssay AID651828 (ICCB-Longwood Screening Facility, Harvard Medical School, 2012).
Screen size: about 20,000 compounds; about 25 (0.1%) were called active. Rule as the data show it: active = % bound below about 75%; inactive = the rest. Only a selection was taken, and actives are over-represented in it overall.

molecular target: Nucleoprotein (Rift valley fever virus (strain ZH-548 M12)) (UniProt P21700); test: inhibitors of RVFV nucleoprotein–RNA binding, primary screen, biochemical, fluorescence polarization (AID 651828); settings: RVFV N-RNA binding, stronger effect = lower value, concentration not given here
Sequence (P21700 whole entry, looked up): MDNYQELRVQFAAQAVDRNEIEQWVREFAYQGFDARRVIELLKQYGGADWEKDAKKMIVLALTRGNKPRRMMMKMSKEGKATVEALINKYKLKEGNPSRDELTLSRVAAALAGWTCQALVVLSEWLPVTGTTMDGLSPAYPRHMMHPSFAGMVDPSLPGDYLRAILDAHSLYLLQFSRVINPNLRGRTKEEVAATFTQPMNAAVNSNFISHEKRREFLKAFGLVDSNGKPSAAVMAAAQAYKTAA

**Q.** With `CCC(=O)N=c1sc2cc(Br)ccc2n1CCOC` as the molecule, how does the % bound read?
**A.** 101% (inactive)

**Q.** For `COc1ccc(CCNC(N)=O)cc1OC`, which % bound is on record?
**A.** 94.3% (inactive)

**Q.** For `CSc1sc(C(=O)NC(=O)NCc2cccnc2)c(C)c1-c1ccon1`, which % bound is on record?
**A.** 93.2% (inactive)

**Q.** How did the % bound turn out when `O=c1[nH]c(NCCCN2CCOCC2)nnc1-c1ccccc1` was run?
**A.** 93.9% (inactive)

**Q.** Which % bound does the source give for `CCNC(=O)N1c2ccccc2Sc2ccccc21` here?
**A.** 93.8% (inactive)

**Q.** Which % bound does the source give for `CCc1c(O)nc(SCc2ccccc2)n(C2CCCCC2)c1=O` here?
**A.** 92.2% (inactive)

**Q.** Which % bound does the source give for `CNC(=S)N/N=C/c1cccnc1` here?
**A.** 96.3% (inactive)

**Q.** How did the % bound turn out when `COc1ccc(C(=O)NCCc2cc3c(OC)ccc(OC)c3[nH]c2=O)cc1` was run?
**A.** 97.1% (inactive)

**Q.** How did the % bound turn out when `COc1ccc2oc(=O)c(S(=O)(=O)c3ccccc3)cc2c1` was run?
**A.** 85% (inactive)

**Q.** How did the % bound turn out when `CC(C)NS(=O)(=O)c1ccc(NC(=O)C2CCCCC2)cc1` was run?
**A.** 98% (inactive)

**Q.** For `Cc1cc(C)c2c(N)c(-c3n[nH]c(=S)n3C)sc2n1`, which % bound is on record?
**A.** 98.2% (inactive)

**Q.** For `O=C1c2ccccc2C(=O)N1CCc1nn[nH]n1`, which % bound is on record?
**A.** 93.6% (inactive)

**Q.** Which % bound does the source give for `O=C(Nc1c[nH]c2ccccc12)NC1CCCC1` here?
**A.** 94.2% (inactive)

**Q.** With `COc1ccc(C2CC(=O)c3cnc(NCCN4CCOCC4)nc3C2)cc1` (centres undefined) as the molecule, how does the % bound read?
**A.** 89.7% (inactive)

**Q.** How did the % bound turn out when `CC12CN3CC(C)(CN(C1)C31C(=O)Nc3ccccc31)C2O` (centres undefined) was run?
**A.** 103% (inactive)

**Q.** Which % bound does the source give for `COc1ccc(CCNC(=O)Nc2ccccc2C)cc1OC` here?
**A.** 91.4% (inactive)

**Q.** With `Cc1nnsc1C(=O)Nc1ccc(C(N)=O)cc1` as the molecule, how does the % bound read?
**A.** 96.7% (inactive)

**Q.** With `Cc1cc(NN)nc(-c2ccccc2O)n1` as the molecule, how does the % bound read?
**A.** 91.2% (inactive)

**Q.** For `COC(=O)c1sc(-c2cccs2)cc1NS(=O)(=O)c1cn(C)cn1`, which % bound is on record?
**A.** 98.3% (inactive)

**Q.** With `CCCC(=O)N1CCN(c2ccc(NC(=O)c3cccc(C)c3OC)cc2Cl)CC1` as the molecule, how does the % bound read?
**A.** 92.1% (inactive)

**Q.** How did the % bound turn out when `O=C(NCCc1ccccc1)Nc1ccccc1` was run?
**A.** 108% (inactive)

**Q.** `CN(C)S(=O)(=O)c1ccc(C(=O)Nc2nnc(C3CC3)o2)cc1` was tested. Which % bound did it give?
**A.** 107% (inactive)

**Q.** For `CC(C)=N/N=C1/NC(=O)C(CC(=O)Nc2cccc3ccccc23)S1` (centres undefined), which % bound is on record?
**A.** 96.1% (inactive)

**Q.** Which % bound does the source give for `COc1ccc(-c2cc(-c3nnc(N)o3)no2)cc1OC` here?
**A.** 92.5% (inactive)

**Q.** How did the % bound turn out when `O=C(O)c1cc(N=Cc2ccccc2)ccc1O` was run?
**A.** 108% (inactive)

**Q.** Which % bound does the source give for `O=C(c1cccc(N2C(=O)c3ccccc3C2=O)c1)N1CCOCC1` here?
**A.** 95% (inactive)

**Q.** Which % bound does the source give for `C=CCn1c(O)c(N=N)c2ccccc21` here?
**A.** 97.3% (inactive)

**Q.** How did the % bound turn out when `Cc1cc(Oc2cc(C#N)c(C#N)cc2N2CCOCC2)cc(C)c1Cl` was run?
**A.** 95.2% (inactive)

**Q.** For `c1ccc2c(c1)CC(Nc1ccc3cn[nH]c3c1)C2`, which % bound is on record?
**A.** 84.9% (inactive)

**Q.** For `O=C(CS(=O)(=O)c1ccccc1)Nc1ccccc1O`, which % bound is on record?
**A.** 95.9% (inactive)

**Q.** How did the % bound turn out when `Nc1cc(-c2ccccc2)[nH]n1` was run?
**A.** 94.5% (inactive)

**Q.** How did the % bound turn out when `CCOc1ccc(NC(=O)CSc2nc(=O)n(CCCN3CCOCC3)c3c2CCCC3)cc1` was run?
**A.** 105% (inactive)

**Q.** With `Nc1nc2nc(-c3ccccc3)cc(-c3ccccc3)n2n1` as the molecule, how does the % bound read?
**A.** 92% (inactive)

**Q.** How did the % bound turn out when `C=CCN(CC=C)C(=O)c1ccc(N2C(=O)CCC2=O)cc1` was run?
**A.** 95.1% (inactive)

**Q.** For `Cc1nc(NNC(=O)c2ccccc2)cc(-c2ccccc2)n1`, which % bound is on record?
**A.** 91.7% (inactive)

**Q.** With `O=S(=O)(c1ccccc1)c1ccc(I)cc1` as the molecule, how does the % bound read?
**A.** 96.7% (inactive)

**Q.** How did the % bound turn out when `CC(C)n1c(-c2ccncc2)n[nH]c1=S` was run?
**A.** 98.6% (inactive)

**Q.** With `CCOC(=O)N1CCN(C(=O)CN(c2ccccc2)S(=O)(=O)c2ccc(F)cc2)CC1` as the molecule, how does the % bound read?
**A.** 93.7% (inactive)

**Q.** For `Cc1ccc(NC(=O)Nc2c(C)noc2-c2ccc(C(F)(F)F)cc2)cc1`, which % bound is on record?
**A.** 97.4% (inactive)

**Q.** `COc1cc(CN2CCN3CCCC3C2C2CCCCC2)cc(OC)c1` (centres undefined) was tested. Which % bound did it give?
**A.** 107% (inactive)

**Q.** `COc1ccc(Cl)cc1NC(=S)N1CCCCC1CO` (centres undefined) was tested. Which % bound did it give?
**A.** 94.6% (inactive)

**Q.** With `Cc1cc(=O)[nH]c(Nc2ccc(O)cc2)n1` as the molecule, how does the % bound read?
**A.** 96.9% (inactive)

**Q.** `COC(=O)CSc1nnc2c3ccccc3n(CCc3ccccc3)c2n1` was tested. Which % bound did it give?
**A.** 104% (inactive)

**Q.** With `O=S(=O)(NCCN1CCOCC1)c1ccc(I)cc1` as the molecule, how does the % bound read?
**A.** 94.4% (inactive)

**Q.** Which % bound does the source give for `CNC(=O)O/N=C/c1nn(C)cc1Br` here?
**A.** 94.8% (inactive)

**Q.** Which % bound does the source give for `CCC(C)NC(=S)NC1CCCCC1` (centres undefined) here?
**A.** 112% (inactive)

**Q.** With `CS(=O)(=O)c1ccccc1C(=O)Nc1ccc2sccc2c1` as the molecule, how does the % bound read?
**A.** 96% (inactive)

**Q.** How did the % bound turn out when `CCSc1nc2ccccc2c(=O)n1C` was run?
**A.** 96.2% (inactive)

**Q.** With `CCOC(=O)c1ccc(CC(=O)c2cc(CC)c(O)cc2O)o1` as the molecule, how does the % bound read?
**A.** 105% (inactive)

**Q.** How did the % bound turn out when `CS(=O)(=O)N1CCN(C(=O)CSc2ccccc2)CC1` was run?
**A.** 80.6% (inactive)

**Q.** `COc1cc(/C=C2/C(=N)N3N=C(c4ccccc4C)SC3=NC2=O)ccc1OC(=O)c1ccco1` was tested. Which % bound did it give?
**A.** 91.3% (inactive)

**Q.** For `O=C(CCC(=O)c1ccccc1)c1ccccc1`, which % bound is on record?
**A.** 93.9% (inactive)

**Q.** With `CS(=O)(=O)NCC(c1cccs1)N1CCc2ccccc21` (centres undefined) as the molecule, how does the % bound read?
**A.** 95.9% (inactive)

**Q.** With `COCC(=O)N1CCN(c2ccccn2)CC1` as the molecule, how does the % bound read?
**A.** 87.2% (inactive)

**Q.** Which % bound does the source give for `O=C(CC(F)(F)F)Nc1ccccn1` here?
**A.** 94% (inactive)

**Q.** For `CCOC(=O)Nc1sccc1C(N)=O`, which % bound is on record?
**A.** 96.8% (inactive)

**Q.** `O=c1[nH]c(=S)[nH]c(O)c1C=NC12CC3CC(CC(C3)C1)C2` was tested. Which % bound did it give?
**A.** 91.6% (inactive)

**Q.** `CCSc1nc(=O)[nH]c2c1CCC2` was tested. Which % bound did it give?
**A.** 92.2% (inactive)

**Q.** How did the % bound turn out when `FC(F)(F)COc1ccc(-c2n[nH]c(=S)o2)cn1` was run?
**A.** 92.8% (inactive)

**Q.** For `COc1c(C(=O)O/N=C(\N)c2cccs2)csc1Cl`, which % bound is on record?
**A.** 95.1% (inactive)

**Q.** `O=C(OCCO)c1cc(Cl)c(C(=O)OCCO)cc1Cl` was tested. Which % bound did it give?
**A.** 104% (inactive)

**Q.** For `O=C(CC12CC3CC(CC(C3)C1)C2)Nc1ccc(N2CCN(C(=O)c3ccco3)CC2)cc1`, which % bound is on record?
**A.** 89.8% (inactive)

**Q.** With `CCN1CCN(C(c2cccnc2)c2c(NC(C)=O)sc3c2CCCC3)CC1` (centres undefined) as the molecule, how does the % bound read?
**A.** 109% (inactive)

**Q.** Which % bound does the source give for `CCN(CC)C(=O)N1CC(C)CC(C)C1` (centres undefined) here?
**A.** 95.2% (inactive)

**Q.** `COc1ccc(OCC(=O)Nc2ccc(CN3CCOCC3)cc2)cc1` was tested. Which % bound did it give?
**A.** 87.6% (inactive)

**Q.** For `COC(=O)Nc1ccc(S(=O)(=O)Nc2cc(OC)nc(OC)n2)cc1`, which % bound is on record?
**A.** 95.6% (inactive)

**Q.** Which % bound does the source give for `NC(=O)c1cccc(NC(=O)C(F)(F)F)c1` here?
**A.** 108% (inactive)

**Q.** Which % bound does the source give for `O=C(CSc1ccc(-c2ccccc2)nn1)NCC1CCCO1` (centres undefined) here?
**A.** 91.3% (inactive)

**Q.** Which % bound does the source give for `O=C(NCCSCc1ccco1)C1CCC1` here?
**A.** 98.2% (inactive)
